HP1b binding inh – inhibitors of HP1-beta chromodomain binding to methylated histone tails; AlphaScreen HP1-beta / biotin-H3K9me3 peptide binding; AID 540317; P83916; 390,000 compounds, 0.56% hits; Potency, µM (top dose mostly 114 µM), without a hit: at the highest dose activity change, negative = inhibition, actives largely listed as inhibitors; further: nearly all actives have a fitted effect of over 70% in size
Target sequence (P83916 whole entry, looked up): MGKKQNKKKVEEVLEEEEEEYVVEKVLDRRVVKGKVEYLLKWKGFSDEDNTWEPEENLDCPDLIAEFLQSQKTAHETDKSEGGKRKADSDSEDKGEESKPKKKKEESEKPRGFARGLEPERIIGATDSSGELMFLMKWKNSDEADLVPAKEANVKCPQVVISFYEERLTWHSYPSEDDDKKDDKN
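Compound inhibition of the preformed complex between 50 nM HP1-beta and 50 nM biotinylated H3K9me3 peptide was read by AlphaScreen. Buffer was PBS pH 7.4 with 0.01% Tween-20. Incubations ran 30 min at room temperature, with 10 ug/mL donor/acceptor beads.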
GLS inhibitor – glutaminase GLS (human) inhibition; Potency, µM (highest dose often 45.5 µM), without a hit: at the top dose activity change, negative = inhibition, most hits filed as inhibitors; O94925; GLS enzymatic activity, qHTS titration; AID 624170; 410,000 compounds, 0.21% hits; further: on the % scale 0 is the no-effect control and ±100 the full control effect
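Assay buffer: 45 mM KH2PO4 pH 8.2, 0.02% Tween-20. hKGA acts on L-glutamine (1 mM solution added); product glutamate is reported by an oxidase/peroxidase Amplex Red coupling, with fluorescence taken at baseline and 30 min.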
BAZ2B block – blocks human BAZ2B | AlphaScreen BAZ2B-H3K14Ac peptide displacement | 360,000 compounds, 4.4% hits | Potency, µM (titrated, usually from 114 µM), for the others: at the top dose activity change, negative = inhibition, hits mostly inhibitors | AID 504333; further: on the % scale 0 is the no-effect control and ±100 the full control effect; nearly all actives have a fitted effect of over 60% in size
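Complex of BAZ2B and biotin-H3K14Ac (50 nM apiece) forms over 30 min at RT, then faces library compounds up to 110 uM for another 30 min; AlphaScreen beads added, 20 min dark incubation, luminescence read.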
JMJD2A Tudor – JMJD2A Tudor domain (human) inhibition; O75164; AlphaScreen JMJD2A-Tudor / H3K4me3 peptide binding; Potency, µM (series often up to 114 µM), inactives show at the top dose activity change, negative = inhibition, actives largely listed as inhibitors; 390,000 compounds, 4.4% hits; AID 504339; further: on the % scale 0 is the no-effect control and ±100 the full control effect; nearly all actives have a fitted effect of over 50% in size
L3MBTL1 block – inhibitors of human L3MBTL1 | Q9Y468 | AlphaScreen L3MBTL1–H3K9me1 peptide binding | Potency, µM (top dose mostly 57.1 µM), without a hit: top-dose activity, negative = inhibition, actives largely listed as inhibitors | 230,000 compounds, 0.66% hits; further: on the % scale 0 is the no-effect control and ±100 the full control effect; nearly all actives have a fitted effect of over 60% in size
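AlphaScreen proximity signal between nickel-chelate acceptor and streptavidin donor beads (final 10 ug/mL) reports binding of 50 nM L3MBTL1 to 75 nM biotin-H3 K9me1 peptide; complex incubated with compounds 30 min at room temperature; cefsulodin titration as control.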
G9a inh – G9a (human) methyltransferase inhibition | Q96KQ7 | G9a H3K9 monomethylation, AlphaScreen, 2 h | Potency, µM (top dose mostly 102 µM), for inactives: top-dose activity, negative = inhibition, usual class: inhibitors | 350,000 compounds, 8.8% hits | AID 504332; further: on the % scale 0 is the no-effect control and ±100 the full control effect; nearly all actives have a fitted effect of over 75% in size
Target sequence (Q96KQ7 913-1193 limits assumed): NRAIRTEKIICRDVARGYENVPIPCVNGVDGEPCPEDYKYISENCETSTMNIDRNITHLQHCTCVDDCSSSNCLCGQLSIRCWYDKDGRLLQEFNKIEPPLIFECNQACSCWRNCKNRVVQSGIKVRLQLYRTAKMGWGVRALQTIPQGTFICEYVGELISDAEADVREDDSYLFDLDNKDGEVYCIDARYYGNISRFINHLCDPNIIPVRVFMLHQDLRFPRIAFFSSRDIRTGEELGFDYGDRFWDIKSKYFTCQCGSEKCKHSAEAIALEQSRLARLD
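Readings reflect AlphaScreen signal from monomethyl-H3K9 antibody detection. HMT at 20 nM; substrate b-H3K9 500 nM; cofactor SAM 20 uM; 2 h RT reaction; compounds tested as titrations in qHTS with 15 min preincubation.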
Active calls of the source: *; ? = inconclusive; / = no result given; [ ] = remark or other dose. This is a sample that favours compounds with a hit; in the whole collection about 10% have one here. The call rests on the fitted dose curve; in most records, active means well fitted curve in the direction sought with a large enough effect; inconclusive means small, poorly fitted or top-dose-only effect, or another doubt; inactive means no such curve, though single readings can be large; an effect the other way counts as inactive or inconclusive. Potency means the concentration at half of the fitted maximal effect.

SMILES	HP1b binding inh	GLS inhibitor	BAZ2B block	JMJD2A Tudor	L3MBTL1 block	G9a inh
CCN(C(=O)CN1CCN(C)CC1)c1cccc2ccccc12	?	-5%	32µM*	1.8µM*	-5%	1.8µM*
Nc1nc2c(nc(Br)n2C2O[C@H]3COP(=O)(O)O[C@@H]3C2O)c(=O)[nH]1 (stereo not given in full)	/	/	/	/	/	29%[12.7 µM]
CCOC(=O)c1ccccc1NC(=O)Cn1c(=O)n(CCC(=O)N2CCc3ccccc3C2)c(=O)c2ccccc21	56%	-8%	2%	-18%	/	-19%[59 µM]
O=C(NCC(c1cccnc1)N1CCc2ccccc2C1)C(=O)Nc1ccc(F)cc1F (stereo not given)	-3%	3%	?	-24%	/	?
COC(=O)C1(CO)NC(c2cccs2)C2C(=O)N(c3ccccc3)C(=O)C21 (stereo not given)	-11%	1%	9%	-30%[57.1 µM]	8%	-8%
COc1ccc(CCNC(=O)c2ccc(OCC(=O)N3CCOCC3)c(OC)c2)cc1OC	24%	9%	11%	-1%	/	/
CC(=O)/C=C1\C(=O)N(C)c2ccccc21	/	/	/	/	/	8.9µM*
CCOc1cc(CNCc2ccc3c(c2)OCO3)ccc1OC	46%	-13%	-26%	-11%	-2%	9%[59 µM]
O=C(CN1CCCc2ccccc21)NC(=O)NCc1ccccc1	21%	2%	2%	-13%	/	-5%[12.7 µM]
O=C(Nc1ccc(Cl)cc1)C1C2C=CC3(O2)C1C(=O)N(CCCN1CCCCC1)C3C(=O)NC1CCCCC1 (stereo not given)	11%	5%	1%	-5%	/	50µM*
Cc1ccc(OCC(=O)Nc2cccc(C(=O)OCc3cc(=O)n4nc(C)sc4n3)c2)cc1	31%	-2%	1%	10%	/	3%[12.7 µM]
O=C(NCCCO)/C(=C\c1ccco1)NC(=O)c1ccco1	25%	1%	-6%	-13%	-7%	71µM*
N#C/C(=C(\O)c1cc(Cl)sc1Cl)c1nc2ccccc2[nH]1	18%[57 µM]	15%	71µM*	-32%	/	29%
Cc1cc2cc(CN(Cc3ccco3)C(=O)NCc3ccccc3)c(=O)[nH]c2cc1C	2%	0%	?	-21%	-10%	50µM*
CCCn1c(N2CCN(CC(=O)c3c[nH]c4ccccc34)CC2)nc2c1c(=O)[nH]c(=O)n2C	14%	12%	17%	45µM*	0%	?
O=C(CSc1nc2ccccc2s1)Nc1cc(C(=O)O)cc(C(=O)O)c1	37%	-3%	5%	-20%	/	25µM*
O=C1/C(=C/c2ccc(F)cc2)SC(=S)N1CC(=O)N1CCCCC1c1cccnc1 (stereo not given)	21%	0%	?	?	/	40µM*
COc1ccc(N2CC(C(=O)N/N=C/c3cc([N+](=O)[O-])ccc3O)CC2=O)cc1 (stereo not given)	47%	-5%	35µM*	79µM*	/	-37%
O=C(O)c1cc([N+](=O)[O-])c(NCc2cccnc2)c([N+](=O)[O-])c1	8%	0%	?	2%	22%	45µM*
COc1cc2c3cc1OCc1c(O)c(OC)cc4c1C(Cc1ccc(cc1)Oc1cc(ccc1O)CC3N(C)CC2)N(C)CC4 (stereo not given)	-7%	/	/	-15%	/	/
COc1cc(NC(=O)C(CCSC)NS(=O)(=O)c2ccc3c(c2)oc(=O)n3C)cc(OC)c1 (stereo not given)	20%	-11%	5%	-8%	/	6%[59 µM]
COc1cccc(Cn2cnc3c(NS(=O)(=O)c4cc(Cl)ccc4Cl)c(C)c(C)cc32)c1	17%	8%	-1%	-14%	-5%	8.9µM*
CCOc1ccc(S(=O)(=O)N(C(=O)c2ccco2)c2cc3sc(=O)oc3c3ccccc23)cc1	?	-2%	?	?	-5%	1.4µM*
COc1cc2c(cc1OC)/C(=C/C(=O)c1ccc(OC)c([N+](=O)[O-])c1)NCC2	15%	16%	-1%	-22%	/	8%
Cc1cc(NS(=O)(=O)c2ccccc2)c(C)c(Cl)c1O	?	8%	2%	?	-8%	28µM*
SMILES	HP1b binding inh	GLS inhibitor	BAZ2B block	JMJD2A Tudor	L3MBTL1 block	G9a inh
C[n+]1c(-c2ccccc2)cc2c(=Cc3ccccc3)c3ccccc3n21	?	-25%	/	40µM*	/	/
COCCN1CCN(Cc2nc(Cc3ccc(OC)c(OC)c3)no2)CC1	25%	0%	-15%	-6%	-3%	-30%
CC(c1ccccc1)n1c(-c2ccc(Cl)cc2)n[nH]c1=S (stereo not given)	33%	-21%	-35%	-34%	-14%	/
CCCCOc1ccc(S(=O)(=O)NCc2csc(-c3ccc(OC)cc3)n2)cc1	55%	-12%	5%	-7%	/	7%[59 µM]
CCOC(=O)C=Nc1c(N)n(C)c(=O)n(C)c1=O	31%	1%	-35%	?	-4%	-25%[59 µM]
Cc1cccc(-n2c(-c3ccncc3)n[nH]c2=S)c1C	11%	-2%	-13%	13µM*	4%	/
COc1ccc2nc3sc(C(=O)N4CCN(c5ccc(F)cc5)CC4)cc3cc2c1	23%	-5%	-2%	3%	/	0%[59 µM]
Cc1ccc(NC(=O)CN(C)C(=O)Cn2cc(C(F)(F)F)ccc2=O)cc1	24%	-4%	-2%	6%	8%	6%
Cc1ccc(-n2nc(C)c3c2OC(N)=C(C#N)C3c2ccc(C)o2)cc1 (stereo not given)	-26%	1%	10µM*	11µM*	?	8.9µM*
COc1cccc(NC(=O)C2CCC(CNS(=O)(=O)c3ccc4c(c3)CCCC(=O)N4)CC2)c1 (stereo not given)	15%	4%	2%	-1%	/	6%[59 µM]
O=C(NC(Cc1ccccc1)C(=O)O)/C(=C/c1ccc(Cl)cc1)NC(=O)c1ccco1 (stereo not given)	0%	?	-1%	-10%	/	50µM*
N#C/C(C(=O)c1ccccc1)=C1/SC=C(N)N1c1ccccc1	/	/	45µM*	/	?	?
CCOC(=O)N1CCc2c(sc(NCc3ccc(OCC)cc3)c2C(=O)Nc2ccc(OC)cc2OC)C1	-4%	-10%	-37%	?	/	7.9µM*
CCN(CC)S(=O)(=O)c1ccc(N2CCCCC2)c(NC(=O)C2=COCCO2)c1	2%	2%	7%	-21%	-9%	-30%
Cc1ccc(-c2nc(Nc3ccc(O)cc3)c3ccccc3n2)cc1	-2%	44%	-27%	?	/	3%
CSc1ccc(CCNC(=O)c2c(C)nn(-c3ccc(F)cc3)c2-n2cccc2)cc1	60%	-6%	-16%	-8%	/	?

Assay outcomes: PubChem, National Center for Advancing Translational Sciences (NCATS)
